Source: PubChem BioAssay (EPA / NIEHS)
The source made the active and inactive calls. The calls were made as follows: active = hit-call score of the fitted dose curve at least 0.9, where 1 is the maximum; inactive = score below 0.9.

Columns and labels:
[1] = Tanguay_ZF_120hpf_ANY: Oregon State University Tanguay Lab 120 Hour Post-fertilization zebrafish Assay for Any Mortality and Malformation (AID 2284404)
Summary of the method: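 Dechorionated Tropical 5D wild-type embryos, one per well from 6 hpf, static exposure in sealed, dark plates at 28C until 120 hpf, 0.64% DMSO final. Brightfield scoring of mortality and malformations as binary presence/absence, pooling 13 morphology endpoints.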

[2] = CCTE_Padilla_ZF_Score.Edema: CCTE's 144 Hour Post-fertilization zebrafish Assay Score for Edema Malformation, Padilla Lab (AID 2284406)
Summary of the method: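 Wild-type zebrafish embryos, one per well in Hanks' solution, dosed at 6-8 hpf, sealed and reared at 26C on a 14:10 h cycle; rinsed on 5 dpf. At 6 dpf, blinded assessors scored edema by stereomicroscopy.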

[3] = CCTE_Padilla_ZF_Score.Spine: CCTE's 144 Hour Post-fertilization zebrafish Assay Score for Spine Malformation, Padilla Lab (AID 2284407)
Summary of the method: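 Wild-type zebrafish embryos, one per well in Hanks' solution, dosed at 6–8 hpf in sealed plates at 26C, 14:10 h light:dark; rinsed at 5 dpf. Two blinded assessors scored spinal defects by stereomicroscopy at 6 dpf; fitted versus DMSO.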

[4] = CCTE_Padilla_ZF_Score.Swim_bladder: CCTE's 144 Hour Post-fertilization zebrafish Assay Score for Swim Bladder Malformation, Padilla Lab (AID 2284408)
Summary of the method: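 Wild-type zebrafish embryos, one per well in 10% Hanks', dosed at 6–8 hpf, sealed, reared at 26C and rinsed at 5 dpf. Blinded assessors scored uninflated swim bladder by stereomicroscopy at 6 dpf, relative to DMSO.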

[5] = CCTE_Padilla_ZF_Score.Position: CCTE's 144 Hour Post-fertilization zebrafish Assay Score for Position, Padilla Lab (AID 2284409)
Summary of the method: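 Wild-type zebrafish embryos (with chorions) exposed singly from 6–8 hpf in sealed wells of Hanks' solution at 26C, rinsed at 5 dpf. At 6 dpf, blinded assessors scored abnormal water-column position by brightfield stereomicroscopy, relative to DMSO.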

[6] = CCTE_Padilla_ZF_Score.Living: CCTE's 144 Hour Post-fertilization zebrafish Assay Score for Viability, Padilla Lab (AID 2284410);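 also: larval death at 6 dpf judged by absent heartbeat or coagulation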
Summary of the method: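 Wild-type zebrafish embryos were exposed singly from 6–8 hpf in sealed wells of Hanks' solution at 26C, then rinsed at 5 dpf. At 6 dpf, blinded assessors scored mortality (no heartbeat or coagulation) by stereomicroscopy, fitted against DMSO.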

[7] = CCTE_Padilla_ZF_Score.General: CCTE's 144 Hour Post-fertilization zebrafish Assay Score for General Malformation, Padilla Lab (AID 2284411)
Summary of the method: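 Wild-type zebrafish embryos were plated singly at 6-8 hpf in 10% Hanks' and exposed in sealed wells at 26C until rinsed on 5 dpf. At 6 dpf two blinded assessors scored mortality, hatching and malformations by stereomicroscopy; gain-of-signal versus DMSO.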

[8] = CCTE_Padilla_ZF_Score.Craniofacial: CCTE's 144 Hour Post-fertilization zebrafish Assay Score for Craniofacial Malformation, Padilla Lab (AID 2284405)
Summary of the method: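 Wild-type zebrafish embryos (with chorions), one per well in 10% Hanks', were dosed at 6–8 hpf in sealed plates and kept at 26C. They were rinsed at 5 dpf. At 6 dpf two blinded assessors scored craniofacial malformations by brightfield stereomicroscopy.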

[9] = CCTE_Padilla_ZF_Score.Tail: CCTE's 144 Hour Post-fertilization zebrafish Assay Score for Tail Malformation, Padilla Lab (AID 2284414)
Summary of the method: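 Wild-type zebrafish embryos, one per well in 200 uL 10% Hanks', dosed at 6-8 hpf, sealed, and kept at 26 C on a 14:10 h light cycle. Chemical was rinsed out at 5 dpf. Blinded brightfield scoring of tail defects followed at 6 dpf.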

[10] = CCTE_Padilla_ZF_Score.Blood_pooling: CCTE's 144 Hour Post-fertilization zebrafish Assay Score for Blood Pooling, Padilla Lab (AID 2284415)
Summary of the method: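 Wild-type outbred zebrafish embryos, one per well in 10% Hanks', exposed from 6–8 hpf in sealed plates at 26C on 14:10 h light:dark, rinsed at 5 dpf. Blinded stereomicroscope scoring of blood pooling at 6 dpf; gain-of-signal versus DMSO.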

Measured: AC50

O=C(F)C1(F)C(F)(F)C(F)(F)C(F)(F)C(F)(F)C1(F)F
inactive: [1] | [2] | [3] | [4] | [5] | [6] | [7]

O=S(=O)(O)CCC(F)(F)C(F)(F)C(F)(F)C(F)(F)F
inactive: [1] | [2] | [3] | [4] | [5] | [6] | [7]

O=C(O)C(F)(F)C(F)(F)C(F)(F)C(=O)O
inactive: [1] | [2] | [3] | [4] | [5] | [6] | [7]

FC(F)(F)C(F)(F)C(F)(F)C(F)(F)C(F)(F)C(F)(F)C(F)(F)CCI
inactive: [1] | [2] | [3] | [4] | [5] | [6] | [7]

OCC(F)(F)C(F)(F)C(F)(F)CO
inactive: [1] | [2] | [3] | [4] | [5] | [6] | [7]

O=C(O)C(F)(F)C(F)(F)C(F)(F)OC(F)(C(F)(F)F)C(F)(F)F
inactive: [1] | [2] | [3] | [4] | [5] | [6] | [7]

CCOC(=O)CC(=O)C(F)(F)C(F)(F)F
inactive: [1] | [2] | [3] | [4] | [5] | [6] | [7]

NC(=O)C(F)(F)C(F)(F)C(F)(F)C(F)F
inactive: [1] | [8] | [2] | [3] | [4] | [5] | [6] | [7] | [9] | [10]

O=C(O)CCC(F)(F)C(F)(F)C(F)(F)F
inactive: [1] | [8] | [2] | [3] | [4] | [5] | [6] | [7]

O=S(=O)(OCC(F)(F)F)C(F)(F)C(F)(F)C(F)(F)C(F)(F)F
inactive: [1] | [3] | [5] | [6] | [7]
active: [2] 34.1 µM | [4] 88.8 µM
